Rows were chosen to be rich in hits. Some 19% of all compounds tested hit in one or more screens of this group.
DT40 TDP1 no CPT – qHTS for Inhibitors of human tyrosyl-DNA phosphodiesterase 1 (TDP1): qHTS in cells in absence of CPT | DT40 Tdp1-/- hTDP1 cells, no CPT, ATP luminescence, 48 h | Potency, µM (series often up to 46.2 µM), without a hit: at the top dose activity change, negative = growth inhibition, usual class: inhibitors | 15% of 420,000 active; further: nearly all actives have a fitted effect of over 55% in size
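Seeded 400 DT40-hTDP1 cells/well (vehicle DMSO, no 20 nM CPT); pinned compounds; ≥48 hr at 37 °C; CellTiter-Glo luminescence as viability measure.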
Gal4-VP16 FLuc – inhibits Gal4-VP16 luciferase reporter, ROR gamma counter-screen | AID 2546 | Potency, µM (highest dose often 53.6 µM), for the others: at the highest dose activity, negative = inhibition, actives largely listed as inhibitors | 3.5% of 310,000 active | Drosophila S2 Gal4-VP16 UAS-luciferase, luminescence, 20 h;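 further: Gal4-VP16 expression switched on by copper sulfate through the metallothionein promoter; nearly all actives have a fitted effect of over 50% in size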
TDP1 cell CPT – growth inhibition of DT40 Tdp1-/-;hTDP1 cells with camptothecin (screen for TDP1 inhibitors); chicken DT40 Tdp1-/-;hTDP1 cells + 20 nM CPT, ATP luminescence, 48 h; Potency, µM (top dose mostly 46.2 µM), inactives show at the top dose activity change, negative = growth inhibition, hits mostly inhibitors; 12% of 420,000 active; further: nearly all actives have a fitted effect of over 55% in size
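Cell growth measured by CellTiter-Glo luminescence after a minimum 48 h, 37 C compound exposure with 20 nM CPT in Tdp1-knockout DT40 cells stably expressing hTDP1, seeded 400/well; qHTS titration format.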
RORgamma inh – ROR gamma (mouse) transcription inhibition; Potency, µM (top dose mostly 53.6 µM), for inactives: at the highest dose activity change, negative = inhibition, usual class: inhibitors; 5.4% of 310,000 active; P51450; Drosophila S2 Gal4-RORgamma UAS-luciferase reporter, 20 h; AID 2551; further: nearly all actives have a fitted effect of over 60% in size
Target sequence (P51450 whole entry, looked up, the tested form may be a part): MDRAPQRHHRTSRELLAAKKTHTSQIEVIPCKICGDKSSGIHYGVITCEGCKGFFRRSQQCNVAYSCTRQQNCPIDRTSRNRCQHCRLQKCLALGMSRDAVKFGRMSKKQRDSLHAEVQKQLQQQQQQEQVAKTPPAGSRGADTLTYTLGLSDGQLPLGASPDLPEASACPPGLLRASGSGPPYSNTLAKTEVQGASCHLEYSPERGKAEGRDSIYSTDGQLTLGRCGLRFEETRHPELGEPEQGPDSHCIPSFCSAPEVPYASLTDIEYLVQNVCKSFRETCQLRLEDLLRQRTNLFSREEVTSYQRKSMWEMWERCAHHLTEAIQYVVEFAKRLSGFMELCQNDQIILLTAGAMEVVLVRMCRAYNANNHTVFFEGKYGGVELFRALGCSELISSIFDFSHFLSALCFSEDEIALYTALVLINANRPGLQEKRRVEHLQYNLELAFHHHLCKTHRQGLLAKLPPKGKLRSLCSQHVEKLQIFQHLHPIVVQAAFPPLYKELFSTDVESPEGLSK
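Drosophila Schneider cells stably carrying a metallothionein-driven Gal4 DBD–ROR gamma fusion and a UAS-Photinus luciferase reporter were exposed to compound for 1 hr, then induced with copper sulfate (700 uM final) for 20 hr at ambient temperature before luminescence reading.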
TDP1 inh – inhibitors of human tyrosyl-DNA phosphodiesterase TDP1; Q9NUW8; 0.28% of 350,000 active; recombinant TDP1, AlphaScreen DNA substrate cleavage; AID 485290; Potency, µM (top dose mostly 130 µM), for the others: at the highest dose activity change, negative = inhibition, hits mostly inhibitors; further: nearly all actives have a fitted effect of over 40% in size
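Tdp1 1 nM final; 15 min RT w/ cpd; substrate 15 nM, 5 min; beads 10 ug/ml, 10 min; AlphaScreen read. Neg ctrl: no enzyme.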
* marks the source's active call; other numbers are inactive results; ? = inconclusive; . = no result shown; [ ] = remark or other dose. The call rests on the fitted dose curve; in most records, active means well fitted curve in the direction sought with a large enough effect; inconclusive means small, poorly fitted or top-dose-only effect, or another doubt; inactive means no such curve, though single readings can be large; an effect the other way counts as inactive or inconclusive. On the % scale 0 is the no-effect control and ±100 the full control effect; potency means the concentration at half of the fitted maximal effect.

SMILES	DT40 TDP1 no CPT	Gal4-VP16 FLuc	TDP1 cell CPT	RORgamma inh	TDP1 inh
O=C(/C=C/c1ccccc1)NC(=S)NNC(=O)c1ccco1	21µM*	-2%	?	4%	10%
CNC(=O)C[C@@H]1C(=O)N(CCc2ccccc2)CC1(C)C	-11%	.	22%	.	.
CCCCN(C(=O)c1ccc(N2CCCC2=O)cc1)c1c(N)n(CCC)c(=O)[nH]c1=O	6.5µM*	.	-15%	.	2%
COc1ccccc1/C=C\C=N\n1c(C2CCCCC2)n[nH]c1=S	?	?	?	2.2µM*	11%
COC(=O)CCSCC(=O)Nc1ccc(C)c(S(=O)(=O)N2CCCCC2)c1	-6%	-5%	-15%	-2%	.
Nn1cnnc1N/N=C/c1cc(Br)cc(Br)c1O	?	13µM*	?	10µM*	13%
COc1ccc(NC(=O)CN(C)C(=O)c2ccc3c(c2)CC(c2ccccc2)OC3=O)cc1 (centres undefined)	16µM*	.	26µM*	.	.
COc1ccccc1N1CCN(CCCCN2C(=O)C3CCCCN3C2=O)CC1 (centres undefined)	?	-7%	26µM*	1%	.
Cc1ccnc(NC(=O)CNC(=O)c2ccc(Br)o2)c1	-7%	.	9%	.	.
COc1ccccc1NS(=O)(=O)c1cc(NC(=O)Nc2ccccc2)ccc1N1CCCCC1	18µM*	-4%	18µM*	?	0%
c1ccc(N2CCN(Cc3ccsc3)CC2)nc1	-19%	-1%	0%	0%	-3%
Cc1ccccc1Cn1c(=O)n(CCCCC(=O)NCc2ccc3c(c2)OCO3)c(=O)c2ccccc21	?	.	23µM*	.	5%
O=C(Cn1cnc2onc(-c3ccc(F)cc3)c2c1=O)Nc1ccc(F)c(Cl)c1	?	.	9.2µM*	.	-7%
CC(C)(C)CC(=O)Nc1ccccc1N1CCN(c2ccc(F)cc2)CC1	?	-4%	?	-5%[1.91 µM]	.
Cc1ccccc1OCCC(=O)N1CCN(S(=O)(=O)c2ccccc2F)CC1	-22%	3%	-2%	26%	-2%
O=C(CSc1nnc(-c2cccs2)o1)OC1CCCCC1	-10%	-1%	?	11%	-2%
CCOc1ccc(C(=O)Nc2ccc3oc(-c4ccc(C)cc4C)nc3c2)cc1Br	13µM*	.	?	.	-1%[12.3 µM]
O=C(N/N=C\c1ccco1)Nc1cccc(Cl)c1	?	-7%	0%	?	0%
O=C1CCSc2ccc(Cl)cc2N1Cc1ccc(Cl)cc1	29µM*	-6%	?	?	0%
Cc1ccc2c(c1)c(=O)c(C(=O)c1ccc3c(c1)OCO3)cn2Cc1ccc(Cl)cc1	16µM*	.	?	.	2%
Clc1ccc(CNC2CCN(Cc3ccccc3)CC2)cc1	?	1%	-98%	0%[1.91 µM]	.
O=C(Nc1ccc(Br)cc1)c1cccn1-c1ncc(C(F)(F)F)cc1Cl	?	-9%	16µM*	?	-2%
CCN(CC)S(=O)(=O)c1ccc(N2CCCCC2)c(NC(=O)/C(C#N)=C/c2ccc(OC)cc2)c1	16µM*	2%	?	-16%	5%
COc1ccc(/C=C/C(=O)NC(=S)Nc2ccc(S(=O)(=O)Nc3cc(C)on3)cc2)cc1	-17%	-1%	-7%	?	10%
CCOc1ccc(-n2c(-c3ccccc3)c[n+]3c2CCCCC3)cc1	0.029µM*	3.5µM*	0.15µM*	?	-3%
SMILES	DT40 TDP1 no CPT	Gal4-VP16 FLuc	TDP1 cell CPT	RORgamma inh	TDP1 inh
O=C(Nc1ccc(N2CCOCC2)c(Cl)c1)c1ccc2c(c1)OCCO2	?	?	?	0.79µM*	3%
Cc1ccccc1C(=O)Oc1ccc(Br)cc1C(=S)N1CCCC1	?	?	?	11µM*	2%
O=C(CCN1CCC(c2ccccc2)C1)c1ccccc1 (centres undefined)	3.7µM*	3%	3.7µM*	-9%	7%
Brc1ccc(C2C3=C(Nc4ncnn42)c2ccccc2OC3c2ccncc2)cc1 (centres undefined)	?	-25%	?	?	6%
COc1ccc(-c2[nH]ncc2CN2CCCOc3c(cccc3OC)C2)c(OC)c1	-17%	-8%	-13%	0%	0%
O=C(CSc1ncnc2ccccc12)Nc1cccc(S(=O)(=O)N2CCOCC2)c1	16µM*	8%	-19%	-18%	-5%
COc1cc(NC(=O)c2cc(-c3ccc(Cl)c(Cl)c3)on2)cc(OC)c1OC	?	.	8.2µM*	.	0%
CCOc1ccc(/C=C2\SC(N3CCc4ccccc4C3)=NC2=O)cc1	21µM*	-17%	29µM*	?	5%
COc1ccc(CCNC(=O)C2CCN(C(=O)c3ccc(F)cc3)CC2)cc1	-25%	-3%	?	-2%	4%
CC1=C(C(=O)Nc2ccccc2)C(c2ccccn2)n2nc(SCc3ccccc3)nc2N1 (centres undefined)	?	.	5.2µM*	.	3%
Cc1ccc(NS(=O)(=O)c2ccc3nc(-c4ccccc4)[nH]c3c2)c(Br)c1	23µM*	.	15µM*	.	0%[12.3 µM]
CCCCn1c(N)c(N(CCC(C)C)C(=O)c2ccc([N+](=O)[O-])s2)c(=O)[nH]c1=O	?	.	23µM*	.	1%
CCn1c(=O)cc(SCC(=O)N2CCN(c3cc(C)ccc3C)CC2)c2ccccc21	?	.	16µM*	.	7%
COc1cccc(CN2c3ccccc3-c3nc(SCC(=O)Nc4ccccc4Cl)ncc3S2(=O)=O)c1	-22%	.	-1%	.	-5%
CCOC(=O)C1CCCN(S(=O)(=O)c2cc3c(cc2C)NC(=O)CO3)C1 (centres undefined)	?	.	-23%	.	-4%
CCN(CC)CCNC(=O)c1c2c(nc3ccccc13)C(=O)N(C1CCCCC1)C2	7%	.	-7%	.	5%
COc1ccc(CC(=O)Nc2cccc(-c3nnc(-c4cccc(C)c4)o3)c2)cc1OC	23µM*	7.9µM*	?	?	7%
COc1ccc(CN(Cc2cccn2C)S(=O)(=O)c2ccc(F)cc2)cc1	?	-3%	-5%	-8%	10%
COc1ccc(CCNS(=O)(=O)c2ccc(Br)s2)cc1	-16%	3%	-11%	43%	0%
COc1ccc(Cl)cc1NC(=O)CSc1nnc(CN2CCOCC2)n1-c1ccc(Cl)cc1	21µM*	-6%	16µM*	6%	8%
O=C(Nc1cccc(S(=O)(=O)NC2=NCCC2)c1)c1ccc(=O)[nH]c1	18%	.	-7%	.	1%
C=COCCn1c(-c2nonc2N)nc2ccccc21	?	-10%	?	-34%	4%
COc1ccc(C(c2nnnn2C2CCCCC2)N2CCN(C/C=C/c3ccccc3)CC2)cc1 (centres undefined)	?	.	16µM*	.	.
CC(=O)N1c2ccc(S(=O)(=O)N3CCCCC3)cc2CC1C(=O)NCc1cccc(Cl)c1 (centres undefined)	?	19%	10%	37%	4%
Cc1ccc(S(=O)(=O)Nc2cnn(-c3ccccc3)c(=O)c2Cl)cc1	23%	-25%	6%	-44%	8%
CCc1ccc(NC(=O)CC2C(=O)N(c3cccc(C)c3)C(=O)N2Cc2ccco2)cc1 (centres undefined)	26µM*	.	16µM*	.	6%
COc1cccc(-c2c(C(=O)N/N=C(\C)c3cccs3)nnn2-c2nonc2N)c1	?	?	16µM*	?	9%
CC(=O)c1c(C)[nH]c(C(=O)OCc2c(F)cccc2Cl)c1C	?	17%	?	-26%	8%
